Assay results from the supplement of paper PMC13094657.
± gives the standard deviation of the averaged measurements.

Test system: MDA-MB-231
Assay: kynurenine production, fold change vs DMSO IFNg/TNF control; higher = more kynurenine produced (less inhibition)
Details: pre-treatment time: 18 h then 24 h IFNg/TNF
Summary of the method: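 Fold change over cytokine-stimulated vehicle wells on the same plate is the measure used for kynurenine production, averaged across duplicate plates in the first screening round. MDA-MB-231 cells, seeded 24 h beforehand at 7 × 10^4/well in 96-well plates, were pre-treated 18 h with each natural product in 0.1% DMSO and stimulated 24 h at 37°C with IFNγ (1 U/ml) and TNF (6.25 ng/ml). Supernatants were read at 492 nm following trichloroacetic acid and p-dimethylaminobenzaldehyde treatment, against 0–100 μM standards.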

SMILES | kynurenine production
C=C1CC[C@H]2[C@@H](/C=C(\C)C(=O)[C@@]3(OC(C)=O)C[C@H](C)[C@H](OC(=O)c4ccccc4)[C@@H]3[C@H]1OC(C)=O)C2(C)C [5,15-Diacetyl-3-benzoyllathyrol] (compound dose: 10 uM) | 0.94 ± 0.14
C/C=C(/C)C(=O)O[C@H]1C(C)=C[C@]23C(=O)[C@@H](C=C(C)[C@@H](O)[C@]12O)[C@H]1[C@@H](C[C@H]3C)C1(C)C [20-Deoxyingenol 3-angelate] (compound dose: 10 uM) | 0.8582 ± 0.0053
COc1cc(C[C@H]2C(=O)OC[C@@H]2Cc2ccc3c(c2)OCO3)cc(OC)c1OC [Yatein] (compound dose: 10 uM) | 0.843 ± 0.035
CC(C)(O)/C=C/C(=O)[C@](C)(O)[C@H]1[C@H](O)C[C@@]2(C)[C@@H]3CC=C4[C@@H](C[C@H](O)C(=O)C4(C)C)[C@]3(C)C(=O)C[C@]12C [Cucurbitacin D] (compound dose: 10 uM) | 0.326 ± 0.083
COc1ccc2c(c1O)-c1c(O)c(OC)cc3c1[C@H](C2)N(C)CC3 [Corytuberine] (compound dose: 10 uM) | 0.889 ± 0.11
COc1ccc2c3c1O[C@H]1CC(=O)C=C[C@@]31CCN(C)C2 [Galanthaminone] (compound dose: 10 uM) | 0.7845 ± 0.0068
CC(C)[C@]12O[C@H]1[C@@H]1O[C@@]13[C@@]1(C)CCC4=C(COC4=O)[C@@H]1C[C@@H]1O[C@@]13C2=O [Triptonide] (compound dose: 10 uM) | 0.218 ± 0.019
CN1C2CCC1CC(O)C2 (centres undefined) [Tropine] (compound dose: 10 uM) | 0.902 ± 0.2
CC1=C[C@]23C(=O)[C@@H](C=C(COC(=O)c4ccccc4)[C@@H](O)[C@]2(O)[C@H]1OC(=O)c1ccccc1)[C@H]1[C@@H](C[C@H]3C)C1(C)C [Ingenol 3,20-dibenzoate] (compound dose: 10 uM) | 0.6413 ± 0.0018
COC(=O)[C@]1(C)CC[C@]2(C)CC[C@]3(C)C4=CC=C5C(=CC(=O)C(O)=C5C)[C@]4(C)CC[C@@]3(C)[C@@H]2C1 [Pristimerin] (compound dose: 10 uM) | 0.0819 ± 0.0029
COc1cc([C@@H]2c3cc4c(cc3C[C@H]3COC(=O)[C@@H]32)OCO4)cc(OC)c1OC [4-deoxypodophyllotoxin] (compound dose: 10 uM) | 0.623 ± 0.19
C=C1[C@H](OC(=O)c2ccccc2)C[C@H]2[C@@H](/C=C(\C)C(=O)[C@@]3(OC(C)=O)C[C@H](C)[C@H](OC(=O)c4ccccc4)[C@@H]3[C@H]1OC(C)=O)C2(C)C [Euphorbia Factor L2] (compound dose: 10 uM) | 0.5 ± 0.15
CCCCCCCCCCCCCC(=O)O[C@@H]1[C@@H](C)[C@@]2(O)[C@@H](C=C(CO)C[C@]3(O)C(=O)C(C)=C[C@@H]23)[C@@H]2C(C)(C)[C@]12OC(C)=O [12-O-tetradecanoyl phorbol-13-acetate] (compound dose: 10 uM) | 0.858 ± 0.021
C=C(C)C(=O)O[C@H]1[C@@H]2[C@H](C)C(=O)O[C@@H]2C[C@@H](C)[C@@H]2C=CC(=O)[C@]21C [Arnicolide D] (compound dose: 10 uM) | 0.153 ± 0.067
C=C1[C@H](OC(C)=O)[C@@H](OC(=O)c2ccccc2)[C@@H](OC(C)=O)C(C)(C)[C@H]2O[C@](O)([C@@H](C)C2=O)[C@@]2(OC(C)=O)C[C@H](C)[C@H](OC(C)=O)[C@@H]2[C@H]1OC(C)=O [Kansuinine A] (compound dose: 10 uM) | 0.709 ± 0.031
COc1cc2c(cc1OC)-c1c(OC)c(OC)cc3c1[C@H](C2)N(C)CC3 [(S)-Glaucine (Alkaloid purified from Papaver somniferum)] | 0.905 ± 0.052
CC1=C[C@]23C(=O)[C@@H](C=C(CO)[C@@H](O)[C@]2(O)[C@H]1O)[C@H]1[C@@H](C[C@H]3C)C1(C)C [Ingenol] (compound dose: 10 uM) | 0.846 ± 0.12
CC(C)=CCC[C@](C)(O)[C@H]1CC[C@]2(C)[C@@H]1[C@H](O)C[C@@H]1[C@@]3(C)CC[C@H](O)C(C)(C)[C@@H]3[C@@H](O[C@@H]3O[C@H](CO)[C@@H](O)[C@H](O)[C@H]3O)C[C@]12C [Ginsenoside Rh1] (compound dose: 10 uM) | 0.852 ± 0.15
C=C1[C@@H]2CC[C@H]3[C@]4(C)C[C@H](O[C@@H]5O[C@H](CO)[C@@H](OS(=O)(=O)O)[C@H](OS(=O)(=O)O)[C@H]5OC(=O)CC(C)C)CC(C(=O)O)(C(=O)O)[C@H]4CC[C@]3(C2)[C@H]1O [Carboxyatractyloside (dipotassium)] (compound dose: 10 uM) | 0.825 ± 0.43
